Screens (PubChem)
Hits are enriched below; roughly 3.5% of the tested compounds scored in any of these assays.
FBW7 activator = activators of human E3 ligase FBW7 | AlphaScreen FBW7–phospho-cyclin E peptide binding, activator screen | normalized activity (activation), % at 26.1 µM | hit rate 0.13% among 650,000 | AID 1259310; in the data active means normalized activity above about 1.9%;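 further: purified mutant Fbw7 with reduced substrate affinity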
TEAD-YAP block = TEAD-YAP interaction inhibition. hit rate 1.4% among 640,000. HEK-TIYL cells, TEAD-Gal4/YAP UAS-luciferase luminescence. inhibition, % at 9.12 µM. AID 1259422; in the data active means inhibition above about 32%;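 further: 0% = median of test compound wells and 100% = reference inhibitor wells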
MITF inh = inhibitors of human MITF. O75030. inhibition, % at 2.6 µM. hit rate 0.91% among 650,000. AlphaScreen MITF homodimerization, bead proximity signal; in the data active means inhibition above about 50%;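 further: 0% = vehicle wells with protein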
GPR151 activ = activators of human GPR151 | hit rate 1% among 650,000 | activation, % at 11.2 µM | PathHunter beta-arrestin GPR151 cells, luminescence; in the data active means activation above about 4.9%;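 further: 0% = median of compound wells and 100% = cells with positive control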
Target sequence (Q8TDV0 whole entry, looked up): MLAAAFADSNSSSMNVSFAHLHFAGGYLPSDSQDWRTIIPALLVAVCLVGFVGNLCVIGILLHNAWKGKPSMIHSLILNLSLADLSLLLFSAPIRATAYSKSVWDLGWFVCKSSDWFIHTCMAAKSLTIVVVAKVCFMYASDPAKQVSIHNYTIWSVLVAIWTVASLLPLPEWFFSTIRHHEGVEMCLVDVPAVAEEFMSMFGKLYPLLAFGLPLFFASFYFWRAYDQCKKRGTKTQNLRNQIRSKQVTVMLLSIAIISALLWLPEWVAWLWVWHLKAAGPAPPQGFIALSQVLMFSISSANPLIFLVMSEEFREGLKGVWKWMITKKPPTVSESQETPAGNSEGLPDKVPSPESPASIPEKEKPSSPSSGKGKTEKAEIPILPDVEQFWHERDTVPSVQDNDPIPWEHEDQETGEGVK
MITF inh conf = human MITF inhibition, confirmation | AlphaScreen MITF homodimerization, biotin/His-MITF beads | inhibition, % at 2.6 µM | AID 1259372 | hit rate 16% among 4,700 | shares compounds with MITF inh;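 active means inhibition above a cutoff derived from the DMSO control wells, cut at about 28% in these data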;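 further: 0% = MITF dimer wells with DMSO only; inhibitors lower the bead chemiluminescence by keeping MITF from dimerizing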
AlphaScreen DR = optically interferes with AlphaScreen signal in dose response. shares compounds with MITF inh. AlphaScreen optical interference counterscreen, cell-free. IC50, µM. hit rate 6% among 480. AID 1259373; call rule not given here
AlphaScreen intf2 = optically interferes with AlphaScreen signal; inhibition, % at 2.6 µM; hit rate 7.6% among 4,700; AID 1259376; shares compounds with MITF inh; LysRS AlphaScreen counterscreen, signal interference, triplicate;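 active means inhibition above a cutoff derived from the DMSO control wells, cut at about 30% in these data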
Numbers without * were called inactive; x = no result shown.

SMILES	FBW7 activator	TEAD-YAP block	MITF inh	GPR151 activ	MITF inh conf	AlphaScreen intf2	others
CCCCC(=O)Nc1cc(OC)c(NC(=S)NC)cc1OC	0.0	-6.0	75.5*	2.3	8.8	12.3
CN1CCN(Cc2ccc(-c3ccccc3)cc2)CC1	0.0	-13.8	61.3*	-1.2	15.3	6.3
COc1cc(/C=C2\SC(=Nc3ccccc3)NC2=O)ccc1O	0.1	2.1	13.1	-0.6	x	x
O=C(COC(=O)c1cc(O)[nH]c(=O)c1)Nc1cc(C(F)(F)F)ccc1Cl	0.2	-1.3	15.3	1.7	x	x
C1=CCC(CN2CCN(C3CCCCCC3)CC2)CC1 (stereo unspecified)	0.2	4.5	76.1*	1.6	-4.3	-7.4
CCOC(=O)C1CCN(c2c(N3CCN(c4ccccc4)CC3)c(=O)c2=O)CC1	0.0	0.9	-3.1	2.3	x	x
C=CCc1cc(C)ccc1OCCOCCn1ccnc1	0.1	-3.4	66.3*	0.7	-2.0	2.8
O=C(Oc1ccc([N+](=O)[O-])c2cccnc12)c1ccc(F)cc1	-0.3	13.2	60.2*	0.6	66.4*	100.1*
COc1cc(C)nc(NC(C)CCc2ccccc2)n1 (stereo unspecified)	0.1	7.8	0.4	0.9	x	x
O=C(CN1CCN(CC(=O)c2ccco2)CC1)NCc1ccccc1Cl	-0.2	-11.5	65.6*	-0.1	9.2	18.4
CCOC(=O)c1cnc(-n2[nH]c(C)cc2=O)[nH]c1=O	-0.3	2.8	84.3*	2.5	97.7*	96.4*
O=S(=O)(c1ccc(-c2ccccc2)cc1)N1CCN(c2nnnn2-c2ccccc2)CC1	0.4	2.5	2.3	4.1	x	x
CN(C)CCCN(CCCN(C)C)Cc1ccc(Br)cc1	0.1	2.5	53.8*	0.1	-0.7	8.0
CCOc1cc(CN2CCN(Cc3cc(OC)ccc3OC)CC2)ccc1OC	0.0	5.4	57.7*	0.6	7.6	10.3
Cc1ccc(-n2nc3c(c2NC(=O)C2CC2)CS(=O)C3)c(C)c1 (stereo unspecified)	0.0	4.2	-22.8	0.6	x	x
CCCC(c1nnnn1CCOC)N(CCCO)Cc1cc2cc(C)ccc2[nH]c1=O (stereo unspecified)	1.0	-0.6	12.3	-0.4	x	x
OCCOCCN1CCN(Cc2ccc(F)c(Br)c2)CC1	-0.1	3.8	80.9*	0.5	-12.4	-0.2
COc1ccc(NC(=O)Nc2nnc(CSc3ccc(C)cc3)s2)cc1	0.2	-12.6	9.7	1.0	x	x
O=C(CN1CCN(Cc2cn3ccccc3n2)CC1)c1ccco1	-0.5	0.9	53.5*	1.3	10.7	18.3
COc1ccc(OC)c(CN2CCN(Cc3ccc(OC)c(Br)c3)CC2)c1	-0.2	4.6	65.7*	-0.8	10.7	17.8
O=C(CN1C(=O)NC(Cc2ccccc2)C1=O)Nc1ccc(Br)cc1F (stereo unspecified)	-0.1	0.9	-8.7	-1.5	x	x
COc1cccc(COC(=O)Nc2cc(F)c(-c3cn[nH]c3)cc2OCCN(C)C)c1	1.3	-5.3	80.5*	-0.3	46.6*	4.9
CC(=O)OCC1OC(Oc2ccc(C(=O)COc3ccc(F)cc3)c(O)c2)C(OC(C)=O)C(OC(C)=O)C1OC(C)=O (stereo unspecified)	0.1	2.5	-3.0	-0.8	x	x
CC(=O)c1cccc(NC(=S)NCCn2cc(Cl)cn2)c1	0.4	2.5	67.8*	0.9	12.9	9.3
CN1C(=O)C(C)(C)c2cc(S(=O)(=O)N3CCN(C4CCCCC4)CC3)ccc21	0.8	3.5	3.6	2.5	x	x
SMILES	FBW7 activator	TEAD-YAP block	MITF inh	GPR151 activ	MITF inh conf	AlphaScreen intf2	others
Cc1ccc(-c2cc(C(=O)Nc3nc4ccc(Br)cc4s3)c3ccccc3n2)s1	0.1	6.7	-2.0	-0.8	x	x
CC(C)Sc1nc(-c2ccc([N+](=O)[O-])cc2)nc2c1c(=O)n(C)c(=O)n2C	0.0	-9.5	1.8	0.5	x	x
CCC(C)NCCCCOc1ccc(C)cc1[N+](=O)[O-] (stereo unspecified)	-0.4	-6.4	70.3*	2.3	3.5	14.1
COc1cc(C=O)ccc1OC(=O)c1cn(CCC#N)nc1-c1cccs1	0.2	2.9	-20.5	-0.1	x	x
CC1CCN(C2CCN(Cc3ccccc3F)CC2)CC1	0.0	7.0	63.5*	0.6	-2.4	0.5
C=CCNC(=O)C1CCCN1C(=O)NC1CCCCC1 (stereo unspecified)	0.2	9.5	66.2*	0.6	4.5	10.0
C[C@@H](O)[C@@H]1NC(=O)[C@@H]2C[C@H](NCc3cccc(Cl)c3)CN2C1=O	-0.1	-6.3	1.8	-1.1	x	x
COc1ccccc1NC(=O)Cn1cnc2sc(C(=O)Nc3cccc(C(F)(F)F)c3)c(C)c2c1=O	-0.2	0.7	-4.5	-0.9	x	x
O=C(c1cccc(Cl)c1)N1CCN(Cc2ccccc2F)CC1	0.1	5.7	59.2*	2.0	6.7	7.4
COc1ccccc1-n1c(C)cc(/C=C2/C(=N)N3C=C(C)SC3=NC2=O)c1C	0.1	5.2	15.3	0.7	x	x
COc1ccc(NC(=O)/C=C/C(=O)O)cc1	-0.1	-7.2	4.3	-1.7	x	x
CC(NCCCN(C)C)C(=O)NCc1ccco1 (stereo unspecified)	-0.3	-12.5	56.8*	0.9	7.1	9.3
CCC(C)c1ccc(OCCN2CCN(CC)CC2)cc1 (stereo unspecified)	-0.2	3.4	55.7*	1.4	7.6	10.6
C[C@H]1NC(=O)[C@H]2CN(C(=O)NCc3ccccc3)CCN2C1=O	0.6	15.5	80.7*	4.8	64.7*	-4.8	AlphaScreen DR=>6.48
Cc1ccnc2nc(C(=O)Nc3nc(-c4ccccn4)cs3)nn12	-0.8	1.3	65.4*	0.1	58.8*	79.1*
CN1CCN(CC(=O)N(c2ccccc2)c2ccc(O)cc2)CC1	-0.1	-2.8	74.7*	1.7	12.2	15.8
CNC(=O)[C@@H]1C[C@H](NCc2ccccc2Cl)CN1Cc1cccc2ccccc12	0.0	7.5	-11.8	0.2	x	x
COc1ccc(/C=C/C(=O)C(C)(C)O)cc1	0.1	-6.9	58.2*	1.7	-4.0	6.3
CCOC(=O)N1CCN(Cc2cn3ccccc3n2)CC1	-0.1	2.9	60.9*	0.7	-2.7	-1.9
O=C(CSc1ccc(C(=O)Nc2ccc(Cl)cc2F)cc1[N+](=O)[O-])NCc1ccc2c(c1)OCO2	0.1	-3.8	9.5	1.1	x	x
Cc1ccc2ccc(C(Nc3ccccn3)c3cccnc3)c(O)c2n1 (stereo unspecified)	-0.1	9.6	1.5	-0.8	x	x
O=C(NO)c1nc[nH]c1C(=O)NO	-0.2	-1.4	98.4*	-2.1	98.9*	100.6*
C=CCc1ccc(OCCCCCN2CCOCC2)c(OC)c1	-0.3	-7.1	59.1*	3.0	-0.1	-1.4
c1ccc(C2CCC(N3CCN(Cc4cccnc4)CC3)CC2)cc1 (stereo unspecified)	-0.2	1.9	65.2*	-1.3	-10.3	12.4
C=CCc1cc(Cl)ccc1OCCNCCO	0.2	13.6	51.8*	-1.3	5.0	-8.8
O=C(CCOc1ccccc1)OCC(=O)c1ccc(OC(F)F)cc1	-0.1	-0.1	-0.6	0.7	x	x
C[C@@H]1NC(=O)[C@H]2CN(C(=O)NC3CCCCC3)CCN2C1=O	-0.4	11.3	77.2*	-0.7	73.8*	-10.4	AlphaScreen DR=>6.48
Cc1ccc(-c2cnn3c(N4CCN(C)CC4)ccnc23)cc1	-0.1	-52.0	-11.7	0.1	x	x
